Measurements published in PubChem BioAssay (NCATS).
Where “and” joins values, the source holds several entries; their conditions need not be identical. Equal entries are not always repeated. Results filed as inconclusive are left out. A call without a number means that no potency is given here. Unmarked numbers belong to inactive results. Calls of active or inactive are those of the source. Unless noted, calls come from the whole dose curve; as a rule, active = well fitted curve in the direction sought with a large enough effect; inconclusive = small, poorly fitted or top-dose-only effect, or another doubt; inactive = no such curve, though single readings can be large; an effect the other way counts as inactive or inconclusive. Where a SMILES comes first, the peptide text is derived from it. The star is where a group is joined. Hexanoyl = CCCCCC(=O)*; PhAc = O=C(Cc1ccccc1)*

What was measured:
[1] = target: Calcium and integrin-binding protein 1 (Homo sapiens) (UniProt Q99828); assay: Primary qHTS for Identification of Calcium Integrin Binding Protein 1 (CIB1) Competitor (AID 1508620);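 note: GST tagged CIB1 binding a fluorescein labelled alphaIIb integrin peptide tracer; top concentration of the series differs between compounds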
In short: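 CIB1-GST (1 uM final) and compound incubated 15 min at room temperature before adding FITC-alphaIIb peptide tracer (100 nM final). Competition for binding read by fluorescence polarization (ex 480, em 540) after another 15 min at room temperature.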

[2] = target: Cytochrome P450 2D6 (Homo sapiens) (UniProt P10635); assay: Cytochrome P450 family 2 subfamily D member 6 (CYP2D6) small molecule antagonists: luciferase biochemical (cell-free) qHTS assay (AID 1645840; active = well fitted curve in the direction sought with a large enough effect in the repeat runs; an effect the other way counts as inactive or inconclusive; note: nearly all actives have a fitted effect of over 55% in size; note: potency is the fitted concentration of half-maximal effect)
In short: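 P450-Glo luminescent screen: recombinant CYP2D6 enzyme–proluciferin substrate mix preincubated with compound 10 min at room temperature, then NADPH regeneration added for 1 h at room temperature. Detection reagent added for 20 min; luciferin light read as relative luminescence units.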

[3] = target: Cytochrome P450 2C9 (Homo sapiens) (UniProt P11712); assay: Cytochrome P450 family 2 subfamily C member 9 (CYP2C9) small molecule antagonists: luciferase biochemical (cell-free) qHTS assay (AID 1645842; active = well fitted curve in the direction sought with a large enough effect in the repeat runs; an effect the other way counts as inactive or inconclusive; note: nearly all actives have a fitted effect of over 55% in size; note: potency is the fitted concentration of half-maximal effect)
In short: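 Luminescence, after 20 min with luciferin detection reagent, reflected CYP2C9 turnover during a 1 h NADPH-driven reaction at 37C. Enzyme-substrate mix contained 0.4% bovine serum albumin and was preincubated with compound 10 min at room temperature.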

[4] = Primary qHTS for inhibitors of nuclear receptor binding SET domain protein 2 (NSD2) in an isogenic RCH-ACV NSD2 p.E1099K mutant (9B) (AID 1645876); note: nearly all actives have a fitted effect of over 70% in size; note: potency is the fitted concentration of half-maximal effect
[5] = Primary qHTS for inhibitors of nuclear receptor binding SET domain protein 2 (NSD2) in an RCH-ACV wild type WT cells (2C) (AID 1645877); note: nearly all actives have a fitted effect of over 70% in size; note: potency is the fitted concentration of half-maximal effect
[6] = target: Cytochrome P450 3A4 (Homo sapiens) (UniProt P08684); assay: Cytochrome P450 family 3 subfamily A member 4 (CYP3A4) small molecule antagonists: luciferase qHTS assay (AID 1645841; active = well fitted curve in the direction sought with a large enough effect in the repeat runs; an effect the other way counts as inactive or inconclusive; note: potency is the fitted concentration of half-maximal effect; nearly all actives have a fitted effect of over 45% in size)
In short: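 Luminescent CYP3A4 activity readout: compounds plus enzyme-substrate mix 10 min at room temperature, reaction started with NADPH regenerating system for 1 h, stopped with detection reagent, read after 20 min. Ketoconazole served as control.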

Cytochrome P450 2D6 (Homo sapiens), sequence (P10635 whole entry, looked up): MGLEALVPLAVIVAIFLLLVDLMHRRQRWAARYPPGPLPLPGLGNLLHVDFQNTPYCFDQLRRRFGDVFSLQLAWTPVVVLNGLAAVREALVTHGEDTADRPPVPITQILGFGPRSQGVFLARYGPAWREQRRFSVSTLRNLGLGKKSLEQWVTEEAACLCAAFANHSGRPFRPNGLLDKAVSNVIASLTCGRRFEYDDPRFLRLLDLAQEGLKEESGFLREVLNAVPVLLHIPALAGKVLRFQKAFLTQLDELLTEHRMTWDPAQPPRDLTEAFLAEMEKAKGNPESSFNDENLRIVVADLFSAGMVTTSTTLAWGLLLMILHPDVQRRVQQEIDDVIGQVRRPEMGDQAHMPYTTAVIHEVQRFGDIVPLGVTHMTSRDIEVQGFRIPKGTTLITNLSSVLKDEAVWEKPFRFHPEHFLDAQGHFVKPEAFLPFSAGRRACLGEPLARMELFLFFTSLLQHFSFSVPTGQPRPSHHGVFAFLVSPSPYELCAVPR
Calcium and integrin-binding protein 1 (Homo sapiens), sequence (Q99828 whole entry, looked up): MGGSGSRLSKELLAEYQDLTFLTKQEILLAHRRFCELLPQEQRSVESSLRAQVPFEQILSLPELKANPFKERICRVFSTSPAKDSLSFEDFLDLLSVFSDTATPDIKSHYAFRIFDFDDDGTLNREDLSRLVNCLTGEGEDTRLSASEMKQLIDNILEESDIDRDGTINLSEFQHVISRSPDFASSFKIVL
Cytochrome P450 2C9 (Homo sapiens), sequence (P11712 whole entry, looked up): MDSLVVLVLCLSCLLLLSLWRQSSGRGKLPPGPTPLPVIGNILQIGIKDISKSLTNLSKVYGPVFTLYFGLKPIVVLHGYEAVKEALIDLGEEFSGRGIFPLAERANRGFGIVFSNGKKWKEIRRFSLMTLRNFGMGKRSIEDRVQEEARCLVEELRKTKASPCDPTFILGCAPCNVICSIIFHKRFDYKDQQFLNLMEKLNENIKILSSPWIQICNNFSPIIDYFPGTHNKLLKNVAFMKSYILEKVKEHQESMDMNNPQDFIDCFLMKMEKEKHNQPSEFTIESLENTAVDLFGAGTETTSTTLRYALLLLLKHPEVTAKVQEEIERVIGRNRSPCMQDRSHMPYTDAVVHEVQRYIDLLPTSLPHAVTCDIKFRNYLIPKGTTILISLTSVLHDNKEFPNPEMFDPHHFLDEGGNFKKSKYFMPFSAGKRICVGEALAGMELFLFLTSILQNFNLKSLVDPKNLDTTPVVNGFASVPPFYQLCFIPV
Cytochrome P450 3A4 (Homo sapiens), sequence (P08684 whole entry, looked up): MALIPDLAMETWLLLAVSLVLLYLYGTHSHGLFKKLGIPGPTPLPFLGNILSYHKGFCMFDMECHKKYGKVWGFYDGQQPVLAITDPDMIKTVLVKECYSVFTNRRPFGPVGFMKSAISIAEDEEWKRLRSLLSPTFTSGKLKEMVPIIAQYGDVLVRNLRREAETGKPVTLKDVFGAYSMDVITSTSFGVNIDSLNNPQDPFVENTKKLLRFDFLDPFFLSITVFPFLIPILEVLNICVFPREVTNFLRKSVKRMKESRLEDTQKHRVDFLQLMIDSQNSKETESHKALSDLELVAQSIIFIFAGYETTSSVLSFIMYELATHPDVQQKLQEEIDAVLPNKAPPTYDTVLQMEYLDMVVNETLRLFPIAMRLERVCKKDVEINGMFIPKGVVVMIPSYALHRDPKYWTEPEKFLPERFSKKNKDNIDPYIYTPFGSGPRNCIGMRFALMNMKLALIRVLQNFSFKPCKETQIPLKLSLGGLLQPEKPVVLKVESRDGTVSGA

Compound | Potency [1] | Potency [2] | Potency [3] | Potency [4] | Potency [5] | activity change, negative = viability loss [4] | outcome [5] | Potency [6]
CCCCNc1nc(N)c2[nH]c(=O)n(Cc3ccc(OCCN(C)C)nc3)c2n1 | inactive | inactive | inactive | inactive | inactive | – | – | –
COc1cc(Nc2nc3ccccc3nc2NS(=O)(=O)c2cccc(NC(=O)c3ccc(C)c(OC)c3)c2)cc(OC)c1 | inactive | inactive | 1.51 µM (active) | inactive | inactive | – | – | –
O=C(O)CC1CCC(c2ccc(NC(=O)c3nnc(Nc4ccc(F)c(F)c4)o3)cc2)CC1 (centres undefined) | inactive | inactive | inactive | inactive | inactive | – | – | –
CC[C@@H](C)[C@H](N)C(=O)N1Cc2ccccc2C1 | inactive | 13.5 µM (active) | inactive | inactive | – | – | – | –
Cc1oc2nc3c(c(NC(=O)CN4CCCC4=O)c2c1C)CCCC3 | inactive | inactive | inactive | inactive | inactive | – | – | –
COc1ccc(CC(=O)NCc2ccccc2-c2ccccc2C(=O)NCCc2cccnc2)cc1 | inactive | 10.7 µM (active) | 2.68 µM (active) | inactive | inactive | – | – | –
Cc1nc2ccccc2c(-c2ccc3c4c(ccnc24)CCO3)c1[C@H](OC(C)(C)C)C(=O)O | inactive | inactive | inactive | inactive | inactive | – | – | –
CC(=O)NCC1CN(c2ccc(-c3ccc(CNCc4cn[nH]n4)cc3)c(F)c2)C(=O)O1 (centres undefined) | inactive | inactive | 15.1 µM (active) | – | – | – | – | –
CCCCCC(=O)N1CCC[C@H]1C(=O)N[C@@H](Cc1ccc(O)cc1)C(=O)OC (Hexanoyl-Pro-Tyr-OMe) | inactive | inactive | 2.39 µM (active) | inactive | inactive | – | – | –
Cc1cn(C[C@H](N)C(=O)O)c(=O)n(Cc2ccsc2C(=O)O)c1=O | inactive | inactive | inactive | inactive | inactive | – | – | –
CCCC(C(=O)O)c1c(C)nc2ccc(Cl)cc2c1-c1ccccc1 (centres undefined) | inactive | inactive | 21.3 µM (active) | inactive | inactive | – | – | –
CCCNCCOc1ccc(NC(=O)c2c[nH]c3c2C(=O)CCC3)cc1F | inactive | inactive | inactive | – | – | – | – | –
Nc1c(-c2ccccc2)nc(Cl)c2c(O)n[nH]c(=O)c12 | inactive | inactive | 10.7 µM (active) | inactive | inactive | – | – | –
Cc1nc2cc(-c3cc(F)cc(C#N)c3)ccc2s1 | inactive | inactive | – | inactive | inactive | – | – | –
COc1ccc(-n2c(SCC#N)nc3sc4c(c3c2=O)CCCC4)cc1 | inactive | inactive | 4.77 µM (active) | inactive | inactive | – | – | –
Cc1cc(Cn2cnc3c2CC(C(=O)O)N(C(=O)C(c2ccccc2)c2ccccc2)C3)ccc1N(C)C (centres undefined) | inactive | inactive | inactive | inactive | inactive | – | – | –
CNC(C)C(=O)NC(C(=O)N1CCCC1C(=O)Nc1cccc2ncccc12)C(C)C (centres undefined) | inactive | inactive | inactive | inactive | inactive | – | – | –
CCC[C@H](N[C@@H](C)C(=O)N1[C@H](C(=O)O)C[C@@H]2CCCC[C@@H]21)C(=O)O | inactive | inactive | inactive | inactive | inactive | – | – | –
O=C(CCCCC1CCCCC1)N1CCC(c2cnc[nH]2)CC1 | inactive | 5.35 µM (active) | – | 23 µM (active) | – | – | – | –
CCOC(=O)CSc1nc2c(sc3ccccc32)c(=O)n1CCCN1CCCC1 | inactive | 0.849 µM (active) | – | inactive | inactive | – | – | –
COc1ccnc(CCc2nc3ncccc3[nH]2)c1 | inactive | inactive | inactive | inactive | inactive | – | – | –

Compound | Potency [1] | Potency [2] | Potency [3] | Potency [4] | Potency [5] | activity change, negative = viability loss [4] | outcome [5] | Potency [6]
COc1cc(Nc2nc3c(s2)CCCC3c2ccccc2)ccc1-n1cnc(C)c1 (centres undefined) | inactive | 0.275 µM (active) | – | – | – | -1.48% [at 9.23 µM] | inactive [at 9.23 µM] | –
CCC1(O)CC2c3cc(OC)c(OC)cc3CCN2CC1CC(C)C (centres undefined) | inactive | 0.849 µM (active) | inactive | inactive | inactive | – | – | –
NC(N)=NCCC[C@H](NC(=O)c1sccc1NS(=O)(=O)c1cccc2nsnc12)C(=O)O | inactive | inactive | – | inactive | – | – | – | –
FC(F)(F)c1nnc2c(Sc3ccccc3)nc3ccc(Cl)cc3n12 | inactive | inactive | – | 4.09 µM (active) | – | – | – | –
CC(CNS(=O)(=O)C(C)C)c1ccc(-c2ccc(C#N)cc2)cc1 (centres undefined) | inactive | inactive | inactive | – | 8.17 µM (active) | – | – | –
c1cc(-c2cc(C3CCNCC3)[nH]n2)ccn1 | inactive | 15.1 µM (active) | inactive | inactive | inactive | – | – | –
Nc1ncnc2c1ncn2[C@H]1O[C@@H](C(=O)N2CCN(CC(=O)Nc3cccc4c3CNC4=O)CC2)[C@H](O)[C@@H]1O | inactive | inactive | – | inactive | inactive | – | – | –
COc1cccc2c1c(O)c(C(=O)N(C)c1ccc(C(F)(F)F)cc1)c(=O)n2C | inactive | inactive | – | inactive | – | – | – | –
CC(C(=O)Nc1cc(C#N)ccc1CCCC(=O)O)c1ccc(F)c2ccccc12 (centres undefined) | inactive | inactive | 0.536 µM (active) | inactive | inactive | – | – | –
CCCCS(=O)(=O)NC(Cc1ccc(OCCCCC2CCNCC2)cc1)C(=O)O (centres undefined) | inactive | inactive | inactive | inactive | inactive | – | – | –
Cc1cc(CNC(=O)c2cc(C(=O)NCc3ccc(F)c(C)c3)ncn2)ccc1F | inactive | inactive | – | inactive | inactive | – | – | –
Cc1oc(S(=O)(=O)N2CCCCC2)cc1NC(=O)Nc1ccccc1 | inactive | 12 µM (active) | 6.01 µM (active) | inactive | inactive | – | – | –
CCC(C)(C)C1CCc2c(sc(NC(=O)c3ccc(Br)cc3)c2C#N)C1 (centres undefined) | inactive | inactive | inactive | inactive | inactive | – | – | –
CNc1nc(Nc2cn(C(C)(C)C#N)nc2C)ncc1C(F)(F)F | inactive | inactive | 7.56 µM (active) | inactive | inactive | – | – | –
Cn1cc(CCn2cnc(-c3cnn(C)c3)c2-c2ccc(C#N)cc2)cn1 | inactive | inactive | inactive | inactive | inactive | – | – | –
CCOC(=O)CNC(=O)[C@@H]1CCCN1C(=O)Cc1ccccc1 (PhAc-Pro-Gly-OEt) | inactive | inactive | – | inactive | inactive | – | – | –
COc1ccc(Oc2c(Cl)cnn(C3c4ccccc4-c4ccccc43)c2=O)cc1 | inactive | inactive | – | inactive | – | – | – | –
CC(C)c1c(NC(=O)Nc2ccc(Cl)cc2)c(=O)n(-c2ccccc2)n1C | inactive | 12 µM (active) | – | inactive | inactive | – | – | –
Cc1ccc2nc(NC(=O)CSc3nc4c(c(=O)n3-c3ccc(F)cc3)SCC4)sc2c1 | inactive | inactive | – | inactive | inactive | – | – | –
COc1ccc(C(=O)NCc2cc(C(C)C)no2)cc1OC1CCN(C)CC1 | inactive | inactive | inactive | inactive | inactive | – | – | –
FC(F)(F)Oc1ccc(-c2ccc3nnc(C(F)(F)F)n3c2)cc1 | inactive | inactive | – | inactive | inactive | – | – | –

Compound | Potency [1] | Potency [2] | Potency [3] | Potency [4] | Potency [5] | activity change, negative = viability loss [4] | outcome [5] | Potency [6]
Cc1ccc(-n2nc(C(C)(C)C)cc2NC(=O)Nc2cc(COc3cccnc3)[nH]n2)cc1 | inactive | 15.1 µM (active) | 7.56 µM (active) | 18.3 µM (active) | 9.16 µM (active) | – | – | –
Cn1c2ccc(NC(=O)c3ccccc3)cc2c(=O)n2nc(C(=O)O)cc12 | inactive | inactive | inactive | inactive | inactive | – | – | –
CCOC(=O)COc1ccc2c(c1)C[C@@H](NC[C@H](O)c1cccc(Cl)c1)CC2 | inactive | 0.756 µM (active) | 16.9 µM (active) | inactive | inactive | – | – | –
COc1cccc(OC)c1-c1nc(C(=O)N[C@@H](CC(C)C)C(=O)O)cn1-c1ccnc2cc(Cl)ccc12 | inactive | inactive | – | inactive | inactive | – | – | –
O=C(Nc1ccccc1)Nc1ccc(-c2ccc(C(=O)C3CCCC3C(=O)O)cc2)cc1 (centres undefined) | inactive | inactive | 16.9 µM (active) | inactive | inactive | – | – | –
NC1=NC2(c3cc(NC(=O)c4ccc(F)cn4)ccc3F)COCC2CS1 (centres undefined) | inactive | 4.77 µM (active) | – | inactive | inactive | – | – | –
Fc1ccc(-c2c3cccc(C(F)(F)F)c3nn2Cc2ccc(F)cc2Cl)cc1 | inactive | inactive | – | inactive | inactive | – | – | –
Cc1occc1C(=O)n1ccnc1 | inactive | inactive | – | inactive | – | – | – | –
C[C@@H](c1ccccc1)N(C(N)=NC#N)c1cccc2ncccc12 | inactive | inactive | – | inactive | inactive | – | – | –
CCCCOc1nc(N)c2c(n1)N(Cc1cccc(CN3CCCC3)c1)CC(=O)N2 | inactive | 3.38 µM (active) | inactive | inactive | inactive | – | – | –
Cc1ccc(-c2c(-c3nn(C)c4ncnc(N5CCC(N6CCCCC6)C5)c34)cnn2C)cc1 (centres undefined) | inactive | – | 19 µM (active) | inactive | inactive | – | – | 0.12 µM (active)
O=C(O)c1cc(C(F)(F)F)ccc1N1CC[C@H](OCc2ccccn2)C1 | inactive | – | 19 µM (active) | inactive | – | – | – | –
Cc1ncc(NC(=O)c2ccc(CN3CCN(C)CC3)c(C(F)(F)F)c2)cc1Nc1nccc(-c2cccnc2)n1 | inactive | 10.7 µM (active) | – | 7.28 µM (active) and 5.9 µM (active) | 8.17 µM (active) and 5.9 µM (active) | – | – | –
Cc1ccc(C)c(NC(=O)CNS(=O)(=O)c2ccc3[nH]c(=O)oc3c2)c1 | inactive | – | inactive | inactive | inactive | – | – | –
Cc1ccc(COC(=O)N2CC[C@@H](CNc3ncccn3)[C@@H](F)C2)cc1 | inactive | – | 13.5 µM (active) | – | – | – | – | –
N#Cc1ccc(C2CCCc3cncn32)cc1 (centres undefined) | inactive | 17.5 µM (active) | – | inactive | inactive | – | – | –
COc1ccc(-c2ccn(CC[C@](C)(C(=O)NO)S(C)(=O)=O)c(=O)c2)c(F)c1 | inactive | – | inactive | – | – | – | – | –
Cc1[nH]c2ccccc2c1CC(=O)N[C@@H](Cc1ccccc1)C(=O)N(C)c1ccccc1 | inactive | 16.9 µM (active) | – | – | inactive | – | – | –
COc1cc2nc(=NC(=O)c3cccnc3)n3c(c2cc1OC)NCC3 | inactive | inactive | – | 4.59 µM (active) | 5.15 µM (active) | – | – | –
O=C(Nc1ccc(N2CCC(C(=O)N3CCOCC3)CC2)cc1)c1cnc(Oc2ccccc2)nc1 | inactive | inactive | – | inactive | inactive | – | – | –
